Bioassay records from PubChem.
FBPA Giardia inh – qHTS Assay for Inhibitors of Fructose-1,6-bisphosphate Aldolase from Giardia Lamblia; A8B2U2; purified Giardia FBPA; Potency, µM (highest dose often 59.6 µM), hits mostly inhibitors; 290,000 tested, 0.71% active; AID 2451, 2010; note: nearly all actives have a fitted effect of over 55% in size
Target sequence (A8B2U2 whole entry, looked up): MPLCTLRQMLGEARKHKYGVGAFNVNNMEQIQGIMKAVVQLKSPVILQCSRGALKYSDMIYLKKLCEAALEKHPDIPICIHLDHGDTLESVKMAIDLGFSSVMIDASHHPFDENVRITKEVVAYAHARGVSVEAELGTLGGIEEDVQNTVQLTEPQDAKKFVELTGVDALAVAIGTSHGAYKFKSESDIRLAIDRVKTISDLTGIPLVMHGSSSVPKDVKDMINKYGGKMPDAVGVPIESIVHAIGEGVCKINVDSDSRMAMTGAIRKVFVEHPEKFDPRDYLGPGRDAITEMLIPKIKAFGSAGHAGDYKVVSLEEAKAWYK
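Giardia FBPA (40 nM reagent) was preincubated 10 min at RT with compound (up to 57.5 uM final), then substrate plus GAPDH/TPI/NAD/arsenate coupling system with diaphorase/resazurin was added; resorufin fluorescence (525/598 nm) was read after 20 min.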
Tb PYK inh – qHTS of Trypanosoma Brucei Inhibitors; pyruvate kinase (Trypanosoma brucei), Q57TT1; TbPYK enzyme, Kinase-Glo Plus ATP luminescence, 45 min; Potency, µM (top dose mostly 76.8 µM), usual class: inhibitors; 410,000 tested, 0.12% active; AID 624173, 2012; note: nearly all actives have a fitted effect of over 50% in size
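Screened from lowest to highest concentration, compounds were pinned into TbPYK/substrate mixtures, and ADP (130 uM final) was added. Plates sat at room temperature for 45 min prior to Kinase-Glo Plus detection by luminescence.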
CHX counter – Cycloheximide Counterscreen for Small Molecule Inhibitors of Shiga Toxin; cell reporter, cycloheximide protein synthesis inhibition counterscreen; max response, %; 300,000 tested, 12% active; AID 2314, 2010; in the data active = max response mostly above about 13%, no sharp cut-off; inactive = mostly below about 14%; note: read at 38.3 µM for the half of the compounds with a filed dose
Shiga toxin inh – A qHTS for Small Molecule Inhibitors of Shiga Toxin. Vero cells, Shiga toxin protein synthesis inhibition reporter. 290,000 tested, 9.2% active. AID 2315, 2010. inhibition, % at 38.7 µM; in the data active = inhibition mostly above about 28%, no sharp cut-off; inactive = mostly below about 43%
LmPK inh – qHTS Assay for Inhibitors of Leishmania Mexicana Pyruvate Kinase (LmPK); purified LmPK, Kinase-Glo ATP luminescence, 1 h; Potency, µM (top dose mostly 57.5 µM), most hits filed as inhibitors; Q27686; 290,000 tested, 0.37% active
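Screened at intermediate enzyme activity to detect both inhibitors and activators: LmPK at 0.1 nM, with a 0.5 nM enzyme column as activation reference. PEP 0.5 mM, ADP 0.1 mM; ATP detected by luminescence after 1 h.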
Sm TGR inh – qHTS Assay for the Inhibitors of Schistosoma Mansoni Peroxiredoxins; purified TGR, DTNB reduction, TNB absorbance 405 nm; Potency, µM (series often up to 114 µM), hits mostly inhibitors; 360,000 tested, 3% active; note: nearly all actives have a fitted effect of over 60% in size
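First, TGR (20 nM dispensed) and NADPH were mixed with compound. Second, a 15 min room-temperature incubation followed. Third, further NADPH and then DTNB were added to start the reaction. Finally, TNB absorbance was monitored kinetically.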
Hits are given with their value; n = inactive; u = inconclusive; x = not tested or not shown; [ ] = another dose, or the depositor's remark. This excerpt belongs to a sample that is enriched for hits. Unless noted, calls come from the whole dose curve; as a rule, active = well fitted curve in the direction sought with a large enough effect; inconclusive = small, poorly fitted or top-dose-only effect, or another doubt; inactive = no such curve, though single readings can be large; an effect the other way counts as inactive or inconclusive.

SMILES	FBPA Giardia inh	Tb PYK inh	CHX counter	Shiga toxin inh	LmPK inh	Sm TGR inh
Cc1ccccc1OCCCC(=O)Nc1ccc(N2CCOCC2)cc1	n	n	n	n	n	n
COc1ccccc1N1C(C)=CC(=C(C#N)c2nc3ccccc3s2)C=C1C	n	n	22	n	n	n
COc1ccc(OC)c(CNc2ncnc3onc(-c4ccc(Cl)cc4)c23)c1	x	n	x	x	x	n
CCN(CC)C1=CC(=O)OC12CCCCC2	n	n	n	n	n	1.6µM
N#Cc1ccc(CN2CCCC3(CCN(C(=O)c4cnccn4)CC3)C2)cc1	n	n	x	x	x	x
COc1ccc(N(C)S(=O)(=O)c2cccc(C(=O)NC3CCCCCC3)c2)cc1	n	n	n	n	n	n
COc1ccc(F)cc1-c1cc(C(=O)NC2CCCCC2)[nH]n1	x	n	x	x	x	x
COc1ccc2cc(C3CC(c4ccco4)=NN3S(=O)(=O)c3ccccc3)c(Cl)nc2c1 (stereo not drawn)	n	n	n	33	n	n
COc1cc(S(=O)(=O)Nc2ccccc2C(=O)N2CCCCC2)ccc1NC(C)=O	x	n	x	x	x	n
CNC(=O)c1ccc(S(=O)(=O)c2ccc(Cl)cc2)c(NC(C)=O)c1	n	n	n	n	n	n
COC(=O)c1ccc(NC(=O)CCn2cccn2)cc1	x	n	x	x	x	n
COc1cc(OC)cc(-c2nnc(SCc3cccnc3)o2)c1	n	n	17	n	n	n
O=C(NCCc1ccccc1F)C1CCCN1S(=O)(=O)c1ccc2ccccc2c1 (stereo not drawn)	n	n	21.0	n	n	n
NS(=O)(=O)c1ccc(NC(=O)c2ccc(S(=O)(=O)N3CCCCC3)cc2)cc1	x	n	x	x	x	x
CCOCCc1nnc(NC(=O)C2CC(=O)N(CCc3ccc(F)cc3)C2)s1 (stereo not drawn)	n	n	n	n	n	n
COc1ccc(/C=C2/SC(=S)N(CCCC(=O)N3CCN(C)CC3)C2=O)cc1	n	n	11.9	35.3	u	n
Cn1ccc2ccc(C3=CC(=O)C[C@H](c4ccc(F)cc4)C3)cc21	x	n	x	x	x	n
CCCCn1c(SCC(=O)NCc2ccco2)nc2ccc(N3CCOCC3)cc2c1=O	u	n	n	n	n	28µM
COc1ccc(C2=NOC(C(=O)NCc3cccs3)C2)cc1OC (stereo not drawn)	n	n	n	n	n	n
N#C/C(C(=O)c1ccccc1)=C1/CCCCCN1	n	n	44.5	93.7	n	n
Cc1ccc(-n2c(Cc3cccn3C)nnc2SCC(=O)NCc2ccco2)cc1	n	n	n	n	n	39.8µM
Cc1ccc(C(=O)COC(=O)c2ccc(Br)o2)cc1C	n	n	40.3	62.7	n	n
O=C(NCc1ccccc1)c1ccc(-c2ccc(F)cc2)o1	n	n	25	59	n	n
Cc1cccc(NC(=O)c2cc3cc([N+](=O)[O-])ccc3s2)n1	n	n	19	n	n	n
O=C(NNC(=S)Nc1ccccc1C(F)(F)F)C1CC1	n	n	n	n	n	n
SMILES	FBPA Giardia inh	Tb PYK inh	CHX counter	Shiga toxin inh	LmPK inh	Sm TGR inh
COc1cc2c(cc1NC(=O)C1CCCO1)oc1ccccc12 (stereo not drawn)	n	n	50	134	n	n
CCOC(=O)N1CCN(CC(O)COc2ccc3c(c2)CCC3)CC1 (stereo not drawn)	x	n	n	n	n	n
COc1cc(OC)c(NC(=O)c2ccccc2F)cc1Cl	n	n	n	n	n	n
COc1ccc2nc(NC(=O)CS(=O)(=O)c3ccc(C)cc3)sc2c1	n	n	n	n	n	n
COc1ccc(CCNC(=O)C2CCCN(c3nn4c(=O)cc(C)nc4s3)C2)cc1OC (stereo not drawn)	n	n	n	n	n	n
C[C@@H](O)CNC(C)(C)CC(=O)N[C@@H]1CCc2ccccc2N(Cc2ccc(-c3ccccc3-c3nn[nH]n3)cc2)C1=O	n	x	n	n	x	x
CC(C)(C)C(=O)OCc1nc(-c2ccc3c(c2)OCCO3)cs1	n	n	54	114	n	n
CSc1ccccc1NC(=O)C1=CC(c2ccc3c(c2)OCO3)=NS(=O)(=O)N1C	x	n	x	x	x	n
O=C(/C=C/c1ccco1)c1ccc(NC(=O)C23CC4CC(CC(C4)C2)C3)cc1	n	u	n	n	n	10µM
Cc1c(Cl)cccc1N=Cc1ccc([N+](=O)[O-])s1	n	n	n	n	n	40µM
Cc1c(NC(=O)COc2ncnc3ccccc23)c(=O)n(-c2ccccc2)n1C	n	n	n	n	n	35µM
CCC(C)Nc1nc(-c2c[nH]c3ccccc23)cs1 (stereo not drawn)	u	n	31	n	n	n
Fc1ccccc1-c1n[nH]c(=S)n1/N=C/c1c[nH]c2ccccc12	n	u	n	n	10µM	n
CCOc1ccc(S(=O)(=O)NCc2cccn2Cc2cccc(C)c2)cc1	x	n	x	x	x	n
COc1ccc(-c2cn3nc(SCC(=O)Nc4cc(C)cc(C)c4)ccc3n2)cc1	x	n	x	x	x	n
CC(NC(=O)CCCc1ccccc1)c1ccncc1 (stereo not drawn)	n	n	n	x	n	n
CCCn1c(=O)n(-c2ccccc2)c(=O)c2sc3ccccc3c21	x	n	x	x	x	n
COc1ccccc1Nc1ccc(NC(=O)c2cccc([N+](=O)[O-])c2C)cc1	n	n	30.1	55.2	n	n
COc1ccc(-n2ncc3c(SCC(=O)OC(C)C)ncnc32)cc1	x	n	x	x	x	x
Cc1ccc(NC(=O)N2CCCC(c3nc(-c4ccc(F)cc4)no3)C2)cc1 (stereo not drawn)	n	n	n	60	n	n
COc1ccc(C2C(C(=O)Nc3ccccc3)=C(C)Nc3c(C(=O)Nc4ccccc4)cnn32)cc1 (stereo not drawn)	x	n	x	x	x	n
Cc1ccccc1N1Cc2ccccc2C1=O	x	n	x	x	x	x
CCOc1ccc(N)c(SSc2cc(OCC)ccc2N)c1	u	u	45	88	n	n
Cc1ccc(O)c(C(=O)C=Cc2ccccc2)c1	x	n	x	x	x	x
COc1ccc(/C=N/NC(=O)C(=O)N2CCCCCC2)cc1O	x	n	n	n	n	n
C/C(=N\NC(=S)Nc1cccc(C)c1)c1ccco1	n	n	n	n	n	u
O=S(=O)(NCC(O)COCc1ccco1)c1cccs1 (stereo not drawn)	n	n	n	n	n	12.6µM
CCSc1nnc(NC(=O)C2CCN(S(=O)(=O)c3cc(C(F)(F)F)ccc3Cl)CC2)s1	n	n	n	n	n	89µM
CC(C)CC(=O)/C(=C\c1ccc(Cl)cc1Cl)n1cncn1	n	n	n	n	n	22.4µM
CC(NC(=O)NC(N)=O)(C(F)(F)F)C(F)(F)F	n	n	n	n	n	n
